# According to the supplement of paper PMC6763611:
# Tested on: Plasmodium falciparum NF54
# Experiment: growth inhibition relative to untreated control; higher = more inhibition
# Details: 72 h
# Outline: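 Ring-stage P. falciparum NF54 parasites at 1% hematocrit and 1% parasitemia were dispensed at 100 μL/well into dark 96-well half-area plates and given a single dose of test compound at 5 μM or 1 μM for 72 h at 37 °C. Incubation took place in minimal RPMI, either alone or supplemented with the chorismate end-products folate (2.2 μM), pABA (7.3 μM), pHBA (7.3 μM), tyrosine (111 μM), phenylalanine (90 μM) and tryptophan. Growth inhibition was determined with SYBR Green relative to untreated wells, using uninfected erythrocytes for background.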
# [1] = 1 µM, MM + chorismate end-products (CM screening medium)
# [2] = 5 µM, MM + chorismate end-products (CM screening medium)
Structure (SMILES),growth inhibition [1],"growth inhibition (1 µM, minimal medium (MM))",growth inhibition [2],"growth inhibition (5 µM, minimal medium (MM))"
O=C(OCc1ccccc1)N1CCC(c2cc(-c3ccncc3)c(-c3ccc(F)cc3)[nH]2)CC1,62.4%,62.7%,98.3%,64.2%
Cc1cc(NC(=O)c2ccc(S(=O)(=O)N(Cc3ccccc3)C(C)C)cc2)no1,95.5%,> 100%,99.8%,93.1%
O=C(Nc1nnc(-c2ccc(Cl)s2)o1)c1ccc(Cl)s1,34.8%,22.8%,< 0%,< 0%
O=C(COc1cccc(F)c1)Nc1nc(-c2ccccn2)cs1,< 0%,2.24%,< 0%,< 0%
CS(=O)(=O)N1CCC(Cn2nc(Cc3cccc4ccccc34)c3c(N)ncnc32)CC1,41.5%,< 0%,42.7%,17.6%
CN1CCN(S(=O)(=O)c2ccc(-c3ccc4c(Nc5ncc(Cl)cn5)ccnc4c3)cc2)CC1,96.5%,96.3%,99%,88.6%
N#Cc1ccc(-c2cnc(N)c(-c3ccc(C(N)=O)cc3)n2)cc1,99.3%,> 100%,> 100%,89.9%
N#CCN(CCCCN1CCN(c2ccc(F)cc2)CC1)C(=O)OCc1ccccc1,20.2%,7.66%,32.3%,18.1%
O=C(NC1CC1)c1ccc(CSCc2ccccc2Cl)o1,59.9%,> 100%,> 100%,90.8%
CN1CCN(c2nccc3[nH]c(-c4cccc(F)c4)cc23)CC1,< 0%,58.4%,99%,90%
O=C1[C@@H](Oc2ccccc2)[C@@H](c2ccc(Cl)cc2)N1CCn1cnc2c(NCc3ccccc3)ncnc21,< 0%,22.4%,< 0%,7.4%
O=C(Nc1cccc(-c2ccc(NCCCN3CCCC3)nc2)c1)c1ccccc1,96.3%,> 100%,63.2%,81.1%
c1ccc(-c2[nH]c3ccccc3c2C(c2ccccn2)N2CCCC2)cc1 (stereo not drawn),3.66%,5.9%,43.6%,< 0%
FC(F)(F)c1cnc(Sc2nnc(-c3ccncc3)o2)c(Cl)c1,53%,61.3%,64%,< 0%
COc1nc2ccc(Br)cc2cc1[C@@H](c1ccccc1)[C@@](O)(CCN(C)C)c1cccc2ccccc12,73.2%,77.4%,99.4%,88.2%
Clc1ccc(CCNc2cc(-c3ccccc3)nc3ncnn23)cc1,< 0%,0.487%,5.05%,< 0%

Structure (SMILES),growth inhibition [1],"growth inhibition (1 µM, minimal medium (MM))",growth inhibition [2],"growth inhibition (5 µM, minimal medium (MM))"
Nc1ncnc2c1ncn2[C@@H]1O[C@H](COS(=O)(=O)NC(=O)c2ccccc2O)[C@@H](O)[C@H]1O,32.6%,< 0%,< 0%,< 0%
CS(=O)(=O)c1ccc(C(=O)N(CC2CCCO2)c2nc3ccccc3s2)cc1[N+](=O)[O-] (stereo not drawn),< 0%,31.2%,72.3%,55.5%
Cc1cc(Cl)c(S(=O)(=O)N2CCCC2)cc1OCC(=O)NC1CCCCC1,71.3%,100%,82.3%,59.9%
O=C(Nc1ccc(F)c(-c2nc3cc(-c4ccccc4)cnc3[nH]2)c1)N1CCCC1,17.5%,25.6%,3.27%,< 0%
COC(=O)c1ccc(F)cc1NS(=O)(=O)c1cccc(-c2cnn(Cc3ccccc3)c2)c1,33.2%,37.7%,9.57%,< 0%
O=C(NCCc1ccccc1)c1cc(-c2cccnc2)cnc1NCC1CC1,77.5%,> 100%,59.2%,47%
CNC(=O)C1Cc2ccccc2N1C(=O)Cc1ccc(F)cc1 (stereo not drawn),10.9%,< 0%,< 0%,< 0%
O=C1N(Cc2cc3ccccc3s2)CC2CN(Cc3ccccc3)CCN12 (stereo not drawn),97.5%,98%,96.5%,94.8%
CCN(CC)C(=O)N1CCN(C)CC1,31.7%,2.45%,< 0%,< 0%
CCOc1ccc2cc(-c3nn(C(C)(C)C)c(N)c3C(N)=O)cnc2c1,11%,18.1%,3.3%,< 0%
NC(CC(=O)c1ccc(Cl)cc1Cl)C(Cl)(Cl)Cl (stereo not drawn),< 0%,11.5%,18.3%,23%
CC(C(=O)Nc1ccc2oc(-c3ccncc3)nc2c1)c1ccccc1 (stereo not drawn),14.6%,< 0%,< 0%,< 0%
CCCn1c(CNc2ccccc2O)nc2ccccc21,11.5%,22.8%,12.5%,< 0%
CC1CS(=O)(=O)CCN1/N=C/c1ccc([N+](=O)[O-])o1 (stereo not drawn),< 0%,0.769%,< 0%,< 0%
OCc1ccc(-c2cncc(Nc3cccc(Cl)c3)c2)cc1,78.7%,> 100%,83.2%,85%
CC(=O)NC[C@@H]1CN(c2ccc(N3CCOCC3)c(F)c2)C(=O)O1,18.8%,11.7%,< 0%,< 0%
